PubChem BioAssay AID1347131 (National Center for Advancing Translational Sciences (NCATS), 2019)
Among all 410,000 compounds or so, about 2,000 (0.49%) were called active. Not shown: some 8% with an inconclusive outcome. The call rests on the fitted dose curve; tested in HEK293 reporter line. Shown is part of a subset that was picked to be rich in actives. A call without a number means that no potency is given here.
Potency means the concentration at half of the fitted maximal effect.

Test: qHTS Assay for Foot and Mouth Disease Virus Antivirals: Primary Screen against the MLPCN compound library; further: nearly all actives have a fitted effect of over 55% in size
Conditions: FMDV antiviral cell-based qHTS; series mostly up to 57.9 µM
In the case of O=C1CCCN2N=C(SCC(=O)Nc3ccc(OC(F)(F)F)cc3)SC2=N1, the Potency is reported as “inactive”. For COc1ccccc1-c1nc(-c2ccccc2)nc(N2CCN(C)CC2)c1C#N, the Potency was “inactive”. For O=C(CSc1nnc2c(Cl)cc(Cl)cn12)N1CCOCC1, the Potency was “inactive”. In the case of CC(=O)Nc1ccc(S(=O)(=O)Nc2nc3ccc(C)cc3s2)cc1, the Potency is reported as “inactive”. In the case of CSc1ccc(NC(=O)N2CC=C(n3c(=O)[nH]c4ccccc43)CC2)cc1, the Potency is reported as “inactive”. In the case of Cc1ccc(C(=O)N(CC(=O)Nc2sc(C)c(C)c2C(N)=O)C2CCCC2)cc1, the Potency is reported as “inactive”. In the case of CC1(c2nnc(-c3ccncc3)o2)CC(c2ccc([N+](=O)[O-])cc2)=NO1 (stereo not given), the Potency is reported as “inactive”. With CCOC(=O)c1cc(-c2ccccc2)n(CCC(=O)N2CCN(c3ccccc3OC)CC2)c1C the Potency was “inactive”. For COc1ccccc1OCC(=O)Nc1cc(S(=O)(=O)N2CCCCC2)ccc1N1CCCCC1, the Potency was “inactive”. With Cc1onc(-c2ccc3c(c2)OCO3)c1-c1ccc2[nH]ccc2c1 the Potency was “inactive”. In the case of COCCn1c(C)cc(C(=O)COC(=O)c2ccc[nH]c2=O)c1C, the Potency is reported as “inactive”. For COc1ccc(CC(=O)Nc2cccc(-c3csc(C)n3)c2)cc1, the Potency was 20 µM (active). With CCCC(=O)Nc1cccc(NC(=O)c2cccc([N+](=O)[O-])c2C)c1 the Potency was “inactive”. For CN(Cc1nc2ccccc2c(=O)[nH]1)C(=O)c1cccc(S(=O)(=O)N2CCCCCC2)c1, the Potency was “inactive”. With Cc1ccc2nc(NC(=O)c3cc(-c4ccco4)nc4ccccc34)sc2c1 the Potency was “inactive”. In the case of COc1ccccc1N1CCN(Cc2cc(=O)oc3cc(C)ccc23)CC1, the Potency is reported as “inactive”. In the case of CNc1nc(-c2ccc3c(c2)CCN3S(=O)(=O)c2ccccc2)c(C)s1, the Potency is reported as “inactive”. In the case of CCOC1=C2CN(S(=O)(=O)c3ccc(C)cc3)[C@H](c3ccccc3)C[C@@H]2N(S(=O)(=O)c2ccc(C)cc2)[C@H](c2ccccc2)C1, the Potency is reported as “inactive”. With CC(C)C(OC(=O)c1cccc(S(=O)(=O)NCC(F)(F)F)c1)C(=O)NC(N)=O (stereo not given) the Potency was “inactive”. In the case of Cn1c2ccccc2c(=O)c2ccc(C#CC3(O)CCCCC3)cc21, the Potency is reported as 17.8 µM (active). With CC(C)CNc1nc2c(c(=O)n(C)c(=O)n2C)n1Cc1cccc(Br)c1 the Potency was “inactive”. With CC(NC(=O)C1CCN(CCOc2ccc(Cl)cc2)CC1)c1cccc2ccccc12 (stereo not given) the Potency was “inactive”. For Cc1ccc2nc(-c3ccc(NC(=O)CCS(=O)(=O)c4ccccc4)cc3)sc2c1, the Potency was 10 µM (active). With CCC1CCCCN1CCCCOc1cccc(Cl)c1 (stereo not given) the Potency was “inactive”. For CCOC(=O)c1cn[nH]c1NC(=S)Nc1ccc(OC)cc1, the Potency was 17.8 µM (active). In the case of COc1ccc(-c2cnc(SCC(=O)Nc3ccc4c(c3)OCO4)n2Cc2ccco2)cc1, the Potency is reported as “inactive”. In the case of Cc1noc(C)c1CSc1nnc(-c2cc(Cl)ccc2Cl)n1N, the Potency is reported as “inactive”. With CCCCn1c(=O)[nH]c(=O)c2c1nc(CN1C(=O)c3ccccc3S1(=O)=O)n2CCC the Potency was “inactive”. With CC(C)(C)n1ncc2c(=O)n(Cc3c(Cl)cccc3Br)cnc21 the Potency was “inactive”. For COc1ccc(-c2cc(=NC(CC(C)C)C(=O)O)c3cc(C)ccc3o2)cc1 (stereo not given), the Potency was “inactive”. With O=C(c1cc2ccc3cccnc3c2[nH]1)N1CCCCC1 the Potency was 14.1 µM (active). With CN(C)N(Cc1ccccc1)C(=O)C(O)(c1ccccc1)c1ccccc1 the Potency was “inactive”. With Cc1ccc(F)c([C@H]2C3C=CCC(c4ccccc4)C3C(=O)N2Cc2ccccc2)c1 (stereo not given in full) the Potency was “inactive”. For O=C(Nc1ccccn1)C(F)(F)C(F)(F)C(F)(F)C(F)(F)C(=O)Nc1ccccn1, the Potency was “inactive”. For O=C(CN1CCN(S(=O)(=O)c2ccc(Cl)cc2)CC1)Nc1ccc2c(c1)OCCO2, the Potency was “inactive”. With NC(=O)c1ccc(N2CCN(c3ccc(O)cc3)CC2)c([N+](=O)[O-])c1 the Potency was “inactive”. For C=CCc1ccccc1OCC(O)CN1CCN(c2ccccc2OC)CC1 (stereo not given), the Potency was “inactive”. In the case of O=C(Nc1ccc(Cl)cc1)Nc1ccccc1C(=O)O, the Potency is reported as 10 µM (active). In the case of COc1ccc2nc(C)cc(SCC(=O)N/N=C/c3c(OC)ccc4ccccc34)c2c1, the Potency is reported as “inactive”. For O=c1nc(N/N=C/C=C/c2ccccc2)cn[nH]1, the Potency was 14.1 µM (active). With Nc1nc(COC(=O)CCC(=O)c2ccc(Cl)cc2)nc(Nc2ccccc2)n1 the Potency was “inactive”. In the case of Cc1occc1C(=O)NC1CCCN(Cc2ccc(Cl)cc2)C1 (stereo not given), the Potency is reported as “inactive”. In the case of COc1ccc(-c2nc(NC(=O)c3[nH]c(C)c(C(C)=O)c3C)sc2C)cc1, the Potency is reported as 28.2 µM (active). In the case of COc1cc(/C=C(\C#N)c2ccccn2)ccc1OCC(=O)Nc1cccc(C(F)(F)F)c1, the Potency is reported as “inactive”. For O=C(NCc1ccccn1)c1ccccc1OCc1ccc(Cl)cc1Cl, the Potency was “inactive”. In the case of Fc1cccc(/C=N/Nc2ccc3ccccc3n2)c1, the Potency is reported as 12.6 µM (active). With Cc1ccc(C)c(N2CCN(S(=O)(=O)c3cc4c(cc3Cl)NC(=O)CO4)CC2)c1 the Potency was “inactive”. With CCOc1ccc(-c2nnc3ccc(SC(C)C)nn23)cc1 the Potency was “inactive”. In the case of CC(Sc1nc2ccccc2c(=O)n1CC1CCCO1)C(=O)N(C)c1ccccc1 (stereo not given), the Potency is reported as “inactive”. In the case of COc1cc(NC(=O)c2noc3c2CCc2ccccc2-3)cc(OC)c1OC, the Potency is reported as “inactive”. In the case of Brc1ccc(-c2cn3ccccc3n2)cc1, the Potency is reported as 11.2 µM (active). In the case of Cc1cc[n+](CC(=O)c2ccc(NC(=O)c3ccccc3)cc2)c2ccccc12, the Potency is reported as “inactive”. With Cc1nn2cnnc2c(C)c1Cc1ccc(Cl)cc1 the Potency was “inactive”. With O=C1Nc2ccc([N+](=O)[O-])cc2OC1CCN1CCN(c2ccccc2)CC1 (stereo not given) the Potency was “inactive”. For Cc1cc(C)cc(-n2ccnc2SCC(=O)Nc2ccccc2F)c1, the Potency was “inactive”.
